# Reference: article PMC4242493, “Sequence specificity incompletely defines the genome-wide occupancy of Myc”
# Whole data set: some 33,000 sequences, median “normalized occupancy” near 0.075, cut for the highest 2% near 0.095. The full list was thinned out, with the highest values kept by preference.
# Target: MaxL homodimer (Homo sapiens, UniProt P61244 1-160)
# Assay: universal protein-binding microarray (PBM); PBS-based mixture, 10 nM His-tagged protein dimer, 2% milk, 200 ng/uL BSA, 50 ng/uL salmon testes DNA, 0.02% TX-100; detection with Alexa 488 anti-His antibody;; high values mean tight binding
# Conditions: protein: recombinant; tags: C-terminal His-tag (pET21a); chain copies: 2; dsDNA, one strand shown
# Outline: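 His-tagged protein dimer at 10 nM was incubated on Agilent 4 x 44 K arrays with the 'all 10-mer' universal design. Bound protein was tagged with 10 ng/μL fluorophore-conjugated anti-His antibody, and arrays were scanned on a GenePix 4400A. Binding occupancy for each 8-mer is its fluorescence intensity normalised to the highest-ranked 8-mer's intensity.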
# MaxL homodimer, sequence (P61244 whole entry): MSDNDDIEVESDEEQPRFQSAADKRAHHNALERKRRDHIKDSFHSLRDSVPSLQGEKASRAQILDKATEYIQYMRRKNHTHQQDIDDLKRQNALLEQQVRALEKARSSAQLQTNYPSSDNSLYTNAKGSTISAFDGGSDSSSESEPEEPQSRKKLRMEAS
row,Sequence,binding signal
1,CATGAGAG,0.0941 normalized occupancy
2,AACGCTGG,0.0764 normalized occupancy
3,ACATGACA,0.089 normalized occupancy
4,CAATCTCG,0.0753 normalized occupancy
5,GGACAACA,0.0742 normalized occupancy
6,ACGTGTGA,0.105 normalized occupancy
7,CCTCCATC,0.0784 normalized occupancy
8,GATATGGC,0.0846 normalized occupancy
9,ATGTGATG,0.0968 normalized occupancy
10,CAACCGTA,0.0753 normalized occupancy
11,GACCACGC,0.129 normalized occupancy
12,GCACCTTA,0.0768 normalized occupancy
13,CCGTGATC,0.0778 normalized occupancy
14,CACGTCGC,0.0825 normalized occupancy
15,CCCACGAG,0.0996 normalized occupancy
16,ATCACGGC,0.0739 normalized occupancy
17,ATTGATTG,0.0769 normalized occupancy
18,GGGCGTGA,0.0932 normalized occupancy
19,CACAATGG,0.0783 normalized occupancy
20,TAAGGACA,0.075 normalized occupancy
21,CGCACGCC,0.0878 normalized occupancy
22,ACATGAGA,0.0971 normalized occupancy
23,CGCCATGA,0.0842 normalized occupancy
24,AACGCGTC,0.0723 normalized occupancy
25,ACCCACTA,0.085 normalized occupancy

row,Sequence,binding signal
1,ATTGGGGC,0.0771 normalized occupancy
2,AACGCGAG,0.0764 normalized occupancy
3,CTTTTCGA,0.0725 normalized occupancy
4,AGCATGCA,0.114 normalized occupancy
5,ACCTCGAG,0.0843 normalized occupancy
6,AGGTGGTG,0.0873 normalized occupancy
7,GGATGTGA,0.0786 normalized occupancy
8,AAGAGCAG,0.0746 normalized occupancy
9,GAGCATCA,0.0734 normalized occupancy
10,CTCGATAC,0.0749 normalized occupancy
11,TCATGGGA,0.0807 normalized occupancy
12,GTTGAGAA,0.076 normalized occupancy
13,ACTCATGG,0.0945 normalized occupancy
14,ATCATGAC,0.0868 normalized occupancy
15,AGAGTTTG,0.073 normalized occupancy
16,CGTCACGA,0.0766 normalized occupancy
17,AACAACCA,0.0769 normalized occupancy
18,CTAGCTAC,0.0765 normalized occupancy
19,ACGTGCAT,0.104 normalized occupancy
20,AAACCTTA,0.0742 normalized occupancy
21,ACGCCACA,0.0778 normalized occupancy
22,CAACGTAA,0.0776 normalized occupancy
23,ACTTTGAA,0.0759 normalized occupancy
24,AGTCGTAT,0.0756 normalized occupancy
25,CCCCCACA,0.0839 normalized occupancy

row,Sequence,binding signal
1,TACGCGTA,0.0797 normalized occupancy
2,GCGCACTA,0.0726 normalized occupancy
3,GCATGCTA,0.112 normalized occupancy
4,GACGCGTA,0.0737 normalized occupancy
5,CCCACGCG,0.148 normalized occupancy
6,AACAAACC,0.074 normalized occupancy
7,TCTCGAAA,0.0729 normalized occupancy
8,CCACGCCG,0.0985 normalized occupancy
9,CACGCCCA,0.0892 normalized occupancy
10,ATGGAGAA,0.0775 normalized occupancy
11,GCCTGGCA,0.0722 normalized occupancy
12,CAAATGTG,0.0879 normalized occupancy
13,CGACATGC,0.0992 normalized occupancy
14,CATGCGAG,0.0975 normalized occupancy
15,ACAGCTAT,0.0762 normalized occupancy
16,CCACGCAC,0.0964 normalized occupancy
17,CAAGCATA,0.0775 normalized occupancy
18,ATAGGGAT,0.0812 normalized occupancy
19,CGCTCGAG,0.0757 normalized occupancy
20,ATTGGAAC,0.076 normalized occupancy
21,GCACGCGA,0.109 normalized occupancy
22,GACCATGC,0.109 normalized occupancy
23,ACCTCGTG,0.156 normalized occupancy
24,GTTACTTA,0.0751 normalized occupancy
25,TAAGAGTA,0.0797 normalized occupancy

row,Sequence,binding signal
1,AGATTATC,0.0807 normalized occupancy
2,AAGCATTG,0.0783 normalized occupancy
3,ACATGTCT,0.0899 normalized occupancy
4,GACGCGGC,0.0758 normalized occupancy
5,ACATGCCG,0.103 normalized occupancy
6,CGTGCGTA,0.0916 normalized occupancy
7,ACGCACAG,0.076 normalized occupancy
8,CAAGAGGG,0.0744 normalized occupancy
9,ACGCTGAC,0.0735 normalized occupancy
10,AGACATTG,0.0768 normalized occupancy
11,AAGTGATT,0.0761 normalized occupancy
12,AACTGTAC,0.0732 normalized occupancy
13,ATCCACGC,0.109 normalized occupancy
14,AATGCGGC,0.0814 normalized occupancy
15,AGCGTTGC,0.0728 normalized occupancy
16,ATCCACGA,0.0905 normalized occupancy
17,CCCATGAC,0.0853 normalized occupancy
18,ACAGCGAG,0.0728 normalized occupancy
19,ACGTGACG,0.0972 normalized occupancy
20,AGATAATC,0.0755 normalized occupancy
21,ACATGCAT,0.105 normalized occupancy
22,AAGCATGA,0.101 normalized occupancy
23,AACGCATA,0.0871 normalized occupancy
24,AACATGCG,0.101 normalized occupancy
25,CCCATAAG,0.0856 normalized occupancy

row,Sequence,binding signal
1,ATGCCCTG,0.0757 normalized occupancy
2,GACCAGCA,0.0755 normalized occupancy
3,CACGCAGC,0.085 normalized occupancy
4,CTAGGAGA,0.0761 normalized occupancy
5,GCTTCTTA,0.0746 normalized occupancy
6,ACTAGTCA,0.0755 normalized occupancy
7,ACCCCCCC,0.0963 normalized occupancy
8,CCCACGTC,0.0804 normalized occupancy
9,AGTGCATC,0.0772 normalized occupancy
10,ACTTACAA,0.0743 normalized occupancy
11,CCTCAACC,0.0752 normalized occupancy
12,CAAGGAAC,0.079 normalized occupancy
13,CTTAGCCA,0.0761 normalized occupancy
14,CTTGTGCC,0.0778 normalized occupancy
15,CAACGTGC,0.122 normalized occupancy
16,AAACGACC,0.0727 normalized occupancy
17,CACGCATG,0.121 normalized occupancy
18,ACATGTGA,0.166 normalized occupancy
19,TTGAGAAA,0.0807 normalized occupancy
20,CTACTGTC,0.0719 normalized occupancy
21,CACGCTGA,0.115 normalized occupancy
22,AAACCATA,0.0792 normalized occupancy
23,CATACATG,0.0969 normalized occupancy
24,AAATACAA,0.076 normalized occupancy
25,CAGGCATA,0.0804 normalized occupancy

row,Sequence,binding signal
1,ACCATGAA,0.0755 normalized occupancy
2,TAGGAAAA,0.0729 normalized occupancy
3,ACCGCTAC,0.0748 normalized occupancy
4,GTGCCTTA,0.0789 normalized occupancy
5,CCCGTGAA,0.0812 normalized occupancy
6,ATTCCAAT,0.0727 normalized occupancy
7,ACGAGGTC,0.0849 normalized occupancy
8,GTAGTCCA,0.0722 normalized occupancy
9,CTTAACCC,0.0738 normalized occupancy
10,AGGAAAAC,0.075 normalized occupancy
11,CTCGTGCA,0.1 normalized occupancy
12,GAACATGC,0.089 normalized occupancy
13,ATGAGTAC,0.0839 normalized occupancy
14,AGGCGTCA,0.0742 normalized occupancy
15,CAGACCCC,0.085 normalized occupancy
16,GTATGCGA,0.0727 normalized occupancy
17,CAGGTGCG,0.0849 normalized occupancy
18,CGCGTGAA,0.105 normalized occupancy
19,AGGATGAC,0.0813 normalized occupancy
20,ACTATTCG,0.0759 normalized occupancy
21,CCCGTGCG,0.0872 normalized occupancy
22,TAGACACA,0.0829 normalized occupancy
23,ACACGACT,0.0807 normalized occupancy
24,AAGTGAAG,0.076 normalized occupancy
25,GATATTCC,0.0765 normalized occupancy

row,Sequence,binding signal
1,ACTGGCCT,0.073 normalized occupancy
2,CCGGTGAG,0.0746 normalized occupancy
3,AGCATATC,0.0822 normalized occupancy
4,CCCGTGAC,0.0826 normalized occupancy
5,CACGTAAG,0.0796 normalized occupancy
6,CCATGAGC,0.0818 normalized occupancy
7,CGTTGAGC,0.0723 normalized occupancy
8,ATGCTATA,0.0889 normalized occupancy
9,AGATGTGG,0.0868 normalized occupancy
10,ACAGGTCA,0.0797 normalized occupancy
11,GCATAAGA,0.0799 normalized occupancy
12,ATATCTCC,0.0807 normalized occupancy
13,ATAATGAC,0.0804 normalized occupancy
14,AGGCGTGC,0.0963 normalized occupancy
15,CACGACAC,0.0789 normalized occupancy
16,ACGTGGGG,0.0991 normalized occupancy
17,AAAGGACT,0.076 normalized occupancy
18,TAGAACAA,0.0771 normalized occupancy
19,AACGCTGC,0.0786 normalized occupancy
20,CAACGTTC,0.0755 normalized occupancy
21,AAGCATCC,0.0817 normalized occupancy
22,TCAGCTGA,0.0752 normalized occupancy
23,CCCCTTTC,0.0738 normalized occupancy
24,AATAACGT,0.0823 normalized occupancy
25,AATGCGTA,0.0846 normalized occupancy

row,Sequence,binding signal
1,ACATATGA,0.0952 normalized occupancy
2,CTATAGGA,0.0753 normalized occupancy
3,ACTTTGTG,0.0718 normalized occupancy
4,GACGTGGA,0.087 normalized occupancy
5,ATAACGCC,0.0792 normalized occupancy
6,ATGTACGA,0.0873 normalized occupancy
7,AGATGCTG,0.078 normalized occupancy
8,GGCATGAA,0.081 normalized occupancy
9,AGAGCATG,0.0989 normalized occupancy
10,CATGTGAC,0.168 normalized occupancy
11,CTAGAATA,0.0796 normalized occupancy
12,CATCACCC,0.0788 normalized occupancy
13,ACGCATTG,0.0891 normalized occupancy
14,ATGTGAAT,0.0967 normalized occupancy
15,ACCACATG,0.192 normalized occupancy
16,ACGTGCGA,0.093 normalized occupancy
17,GTGCCCTA,0.0772 normalized occupancy
18,ATCATGTC,0.0895 normalized occupancy
19,AAATGCGA,0.0758 normalized occupancy
20,CATGACGG,0.0797 normalized occupancy
21,CAGTCAGG,0.0732 normalized occupancy
22,GACGTGCC,0.0841 normalized occupancy
23,CGACCTCG,0.0723 normalized occupancy
24,CACAGTCA,0.0797 normalized occupancy
25,ATTGTCTG,0.0774 normalized occupancy

row,Sequence,binding signal
1,GATAGTGC,0.0782 normalized occupancy
2,TAACGTGA,0.0935 normalized occupancy
3,AGCCCAAA,0.0722 normalized occupancy
4,CAGCACGC,0.0982 normalized occupancy
5,ACACGAGC,0.0815 normalized occupancy
6,CTTCCCCA,0.0787 normalized occupancy
7,GGGTGGAC,0.0796 normalized occupancy
8,AAACAGTA,0.0764 normalized occupancy
9,CCTGCTAC,0.0758 normalized occupancy
10,GGAAGAGA,0.0767 normalized occupancy
11,GAGCATAA,0.0797 normalized occupancy
12,CACGATGG,0.0884 normalized occupancy
13,ATGGCATA,0.085 normalized occupancy
14,GATTCACC,0.0757 normalized occupancy
15,AGTCATGG,0.0855 normalized occupancy
16,AGTCGCAA,0.0744 normalized occupancy
17,AAGTGTCT,0.073 normalized occupancy
18,TAACTGCA,0.0726 normalized occupancy
19,ATGTGTGG,0.0891 normalized occupancy
